From PubChem BioAssay (NCI)
This is part of a sample that, as a whole, favours compounds with a hit. Of some 83,000 tested, about 20% had one in any assay.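 How to read the values: 0–100, growth inhibition (40 = 60% inhibited); 0, no net growth; -100 to 0, cell death (-40 = 40% of starting cells died; -100 = all dead).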 Values without a mark were called inactive. Calls of active or inactive are those of the source. Rule for the calls: active = growth percent below 10; inactive = the rest.

Tests used:
Assay in all cases: NCI-60 one-dose screen, 48 h (100 = growth as untreated, 0 = no growth, -100 = all killed)
Conditions in all cases: 10 µM unless noted
SR leukemia = system: SR leukemia
RPMI-8226 leukemia = system: RPMI-8226 leukemia
OVCAR-8 ovarian = system: OVCAR-8 ovarian
OVCAR-5 ovarian = system: OVCAR-5 ovarian
OVCAR-4 ovarian = system: OVCAR-4 ovarian
SK-OV-3 ovarian = system: SK-OV-3 ovarian
IGROV1 ovarian = system: IGROV1 ovarian
OVCAR-3 ovarian = system: OVCAR-3 ovarian
HS 578T breast = system: HS 578T breast
NCI/ADR-RES ovarian = system: NCI/ADR-RES ovarian

SMILES	growth (SR leukemia)	growth (RPMI-8226 leukemia)	growth (OVCAR-8 ovarian)	growth (OVCAR-5 ovarian)	growth (OVCAR-4 ovarian) [%]	growth (SK-OV-3 ovarian)	growth (IGROV1 ovarian)	growth (OVCAR-3 ovarian)	growth (HS 578T breast)	growth (NCI/ADR-RES ovarian)
O=C(c1ccncc1)N1N=C(c2ccc(Cl)cc2)C[C@H]1c1cn(-c2ccccc2)nc1-c1ccccc1	91.1%	105%	74.6%	105%	82.6	83.4%	99.4%	94.7%	87.2%	87%
COc1ccc(C(=O)C/C(=C\c2ccc(Cl)cc2)C(=O)NCc2ccccc2)cc1	60.3%	75.7%	82.3%	99.5%	105	79.3%	86.3%	100%	86.4%	89.1%
CC1CN(S(=O)(=O)c2oc(-c3ccc(Cl)cc3)nc2C#N)CC(C)O1 (stereo not given)	-12.9% (active)	24.2%	54.6%	100%	92.4	99.9%	80.5%	34.4%	98.7%	101%
O=C(NCc1ccc(Cl)cc1Cl)C1CCC(=O)N1c1cccs1 (stereo not given)	91.8%	95.5%	93.5%	91.2%	97.5	89.6%	92.4%	108%	101%	83.9%
CC(=O)O[C@H]1CC2CCC3C(CC[C@@]4(C)C3C[C@H]([N+]3(C)CCCCC3)[C@@H]4OC(C)=O)[C@@]2(C)C[C@@H]1N1CCCCC1 (stereo not given in full)	99.5%	110%	98.1%	110%	103	106%	111%	112%	65%	103%
CCC(=O)Oc1ccc(-c2ccccc2)cc1Br	107%	104%	106%	104%	105	120%	112%	114%	115%	110%
CN1CCN(C(=O)c2ccc(NC(=O)c3cc4c(nn3)NCCN4Cc3cc(Cl)ccc3Cl)cc2)CC1	0.181% (active)	65.3%	91.1%	56.4%	72.8	88.4%	81.3%	89.8%	76.9%	95.7%
N#CC1=C(N)Oc2c(ccc3ccccc23)C1c1ccccc1 (stereo not given)	15.2%	8.06% (active)	7.27% (active)	33.8%	50.3	12.7%	27.2%	-2.34% (active)	28.8%	2.65% (active)
CCOC(=O)c1c2c(n3cccc(F)c13)C(=O)c1ncccc1C2=O	20.5%	37.5%	19.3%	44.3%	24.4	-4.82% (active)	34.4%	-11.1% (active)	31.5%	18.7%
O=C(OC(CO)C(=O)NC12CC3CC(CC(C3)C1)C2)c1ccc(Cl)cc1 (stereo not given)	84.7%	98%	100%	96.3%	101	107%	109%	115%	99.5%	107%
O=c1scc(-c2ccc(C(F)(F)F)cc2)s1	89.9%	97.7%	94.7%	95.6%	76.8	99.3%	72.6%	103%	92.1%	102%
CN1C(=O)/C(=C\c2c(Cl)cccc2Cl)c2ccccc21	34.3%	84.2%	94.1%	98.6%	87.9	99.2%	92.1%	95.4%	81.7%	80.1%
COc1ccc(/C=C(\C#N)n2nnc3cc(Cl)ccc32)cc1	19%	8.04% (active)	12.6%	-33.7% (active)	25.5	44.4%	3.88% (active)	-35.8% (active)	-8.59% (active)	-11.6% (active)
